# Assay outcomes: PubChem BioAssay, several laboratories
# EP2 mod – modulates human prostaglandin E2 receptor EP2 signaling; P43116; induction, % at 25 µM; AID 940; EP2-expressing cells, cAMP HTRF FRET, PGE2 co-stimulation; actives 0.83% (n = 260,000);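 active = compounds whose cAMP rise, as percent of the full-agonist control response, exceeds 60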;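 note: rat C6 glioma line stably carrying human EP2 under a CMV promoter; the protocol text gives 20 µM as final concentration; 100% = response of wells given 1 µM PGE2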
# Target sequence (P43116 whole entry, looked up): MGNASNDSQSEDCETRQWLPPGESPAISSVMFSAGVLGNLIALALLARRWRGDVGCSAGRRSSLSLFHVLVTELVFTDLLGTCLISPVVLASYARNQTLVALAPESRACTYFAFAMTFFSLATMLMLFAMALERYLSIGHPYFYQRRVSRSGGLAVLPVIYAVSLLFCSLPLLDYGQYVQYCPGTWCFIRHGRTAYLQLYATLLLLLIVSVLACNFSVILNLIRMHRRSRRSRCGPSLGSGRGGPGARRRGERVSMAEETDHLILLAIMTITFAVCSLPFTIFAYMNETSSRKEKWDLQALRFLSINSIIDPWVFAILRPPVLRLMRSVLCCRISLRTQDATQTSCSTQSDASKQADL
# CHT PAM – allosteric activators of human choline transporter CHT. Q9GZV3. CHT-expressing cells, membrane potential dye, choline EC20; stronger effect = higher value; LV-AA mutant CHT in HEK293 cells. B-score at 10 µM. actives 0.49% (n = 310,000);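 active = initial fluorescence not abnormally high and integrated response B-score, plate-corrected, over 3 SD above library mean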
# EP2 antag – EP2 receptor (human) inhibition; P43116; C6 glioma cells expressing human EP2, cAMP TR-FRET; cells stimulated with saturating PGE2; inhibition, % at 25 µM; actives 0.52% (n = 260,000); AID 1422;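 active = percent inhibition above 40 after rounding to a whole number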;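 note: rat C6 glioma host cells with rolipram phosphodiesterase inhibitor present; the protocol text gives 20 µM as final concentration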
# CHT inh – inhibitors of human choline transporter CHT. Q9GZV3. CHT-expressing cells, membrane potential dye, choline response; stronger effect = lower value. B-score at 10 µM. actives 0.86% (n = 310,000). AID 488975;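 active = B-score over 3 SD under the library average, and starting fluorescence ratio not unusually high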;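 note: choline stimulus applied at its EC90 after an EC20 pre-addition; B-score computed on integrated fluorescence ratio after choline addition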
# CHT inh conf – human CHT inhibition, confirmatory screen. shares compounds with CHT inh. CHT-expressing cells, choline membrane potential dye; LV-to-AA substituted CHT, HEK293 cells. CHT activity remaining % of control (stronger effect = lower value), % at 10 µM. actives 70% (n = 2,400);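 active = choline transporter activity left, mean of duplicates at 10 µM, below buffer-only control mean minus 3 SD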;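 note: depolarization triggered by choline at its EC90 following an EC20 pre-addition; 0% = hemicholinium-3 full block and 100% = buffer-only control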
# HEK293 MPD ctr – counter-screen for CHT inhibitors: effect in parental HEK293 cells; shares compounds with CHT inh; membrane potential dye, choline response; active = decrease or increase beyond buffer ±3SD; membrane potential ratio readout (active if shifted either direction beyond buffer ±3SD; no single direction) at 10 µM; actives 4% (n = 2,400); AID 493222;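 note: parental cells lack the transporter so any hit is non-specific; ratio is peak minus trough fluorescence over baseline after EC90 choline challenge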
# * = called active by the depositor; i = inactive; nt = no result shown. Only some compounds are listed: those with a hit (about 2.1% of all), similar ones and a draw of the others.
SMILES,EP2 mod,CHT PAM,EP2 antag,CHT inh,CHT inh conf,HEK293 MPD ctr
Cc1cccc(-c2ncc(CN3CCN(CCC(C)C)C(CCO)C3)cn2)c1 (stereo unspecified),-25,i,4,-5.8*,i,i
Cc1ccc(C(C)NC(=S)NC2CCCCC2)cc1C (stereo unspecified),nt,i,nt,-12*,22%*,i
C/C(=N\NC(=S)NCc1ccccc1)c1ccccc1,22,i,4,i,nt,nt
CCc1nn(CC(=O)NC2CCCCC2)c(=O)c2cc3sccc3n12,-8,nt,nt,nt,nt,nt
COc1cccc(NC(=S)N2C3CCCC2CC(NC(C)=O)C3)c1 (stereo unspecified),-21,nt,12,nt,nt,nt
CCOC(=O)c1cnc2c(C(F)(F)F)cccc2c1NCCCCCO,-51,nt,12,nt,nt,nt
COc1ccc(-n2ccnc2SCC(=O)NO)cc1,-2,i,10,-5.3*,i,i
O=C(CCc1ccc(S(=O)(=O)N2CCOCC2)cc1)N1CCc2ccccc2C1,-28,i,13,-5.8*,66%*,i
CCN1CCN(c2cc(C)c3cc(NC(=S)N4CCCCC4)ccc3n2)CC1,-15,i,5,-6.7*,47%*,i
CCCCN1C=C(C(=O)OC)C(c2ccccc2C(F)(F)F)C(C(=O)OC)=C1,31,i,10,i,nt,nt
Cn1cc(C(=O)CCl)c2ccccc21,-17,nt,11,nt,nt,nt
CCCCn1c(NCc2ccc3c(c2)OCO3)nc2ccccc21,18,i,22,-7.3*,52%*,3*
Cc1ccc(-c2csc(NC(=O)c3cccc(C)c3)c2C(=O)O)cc1,nt,i,nt,-7.7*,43%*,i
COc1ccc(OC)c(Nc2nc(N)c([N+](=O)[O-])c(NCc3ccccc3)n2)c1,-7,i,6,-5*,i,i
CC1CCN(CCc2nc3cc(NS(=O)(=O)c4ccc(F)cc4)ccc3n2C)CC1,-15,i,15,i,nt,nt
CC(C)CN1CCNC(=O)C1CC(=O)NCCc1ccc(C(F)(F)F)cc1 (stereo unspecified),-19,i,3,-4.9*,i,i
CCOc1ccc(N2CC(C(=O)Nc3ccc(C)cc3C)CC2=O)cc1 (stereo unspecified),-18,nt,13,nt,nt,nt
CC(NC(=O)NC12CC3CC(CC(C3)C1)C2)c1ccc2c(c1)OCO2 (stereo unspecified),27,i,12,i,nt,nt
Cn1ccnc1C(NC(=O)c1ccccn1)c1ccc(F)c(F)c1 (stereo unspecified),-12,nt,4,nt,nt,nt
Cc1cc(N2CCN(CC(O)c3c[nH]c4ccc(F)cc34)CC2)nc(C(C)C)n1 (stereo unspecified),-111,nt,17,nt,nt,nt
CC(C)(C)c1ncc(C(=O)Nc2ccc(Oc3cccnc3)cc2)cn1,-89,nt,12,nt,nt,nt
C=C(C)Cn1c(Cc2ccccc2)nc2ccccc21,25,nt,5,nt,nt,nt
COc1ccc(S(=O)(=O)N2CCC(C(=O)Nc3cc(C)ccc3C)CC2)cc1C,-37,nt,7,nt,nt,nt
CS(=O)(=O)N1CCN(c2ccccc2NC(=O)c2cccs2)CC1,14,i,8,i,nt,nt
CCn1nc(C)cc1-c1nnc(Sc2ncc([N+](=O)[O-])s2)n1C,nt,i,nt,-6*,45%*,i
SMILES,EP2 mod,CHT PAM,EP2 antag,CHT inh,CHT inh conf,HEK293 MPD ctr
Cn1c(-c2ccccc2)cnc1SCc1nc2ccccc2c(=O)[nH]1,-37,i,6,-5.3*,60%*,i
COc1ccc(OC)c(Cc2nnc(CCC(=O)N3CCN(C4CCCC4)CC3)o2)c1,nt,i,nt,-8*,36%*,i
O=C(c1ccccc1F)N1CCC(n2nc(-c3cccs3)ccc2=O)CC1,8,nt,nt,nt,nt,nt
Cc1ccc[n+](CC(=O)c2ccc(Br)cc2)c1,nt,i,nt,-10*,4.2%*,i
O=C(Nc1ccc(Br)cc1Cl)Nn1cnnc1,3,i,5,-5*,65%*,i
CCOc1cccc(/C(O)=C2/C(=O)C(=O)N(CCCN(C)C)C2c2cccnc2)c1 (stereo unspecified),9,nt,7,nt,nt,nt
CC(C)c1nc(C(=O)N2CCCC(CCC(=O)N(C)CCc3ccccn3)C2)cs1 (stereo unspecified),11,i,4,-5.4*,i,i
CCOC(=O)C1=C(COC(=O)c2ccc(OC(C)C)cc2)NC(=O)NC1C (stereo unspecified),nt,i,nt,-9.7*,2.8%*,i
COCCNc1c(-c2ccc(OC)cc2)nc2ccc(Cl)cn12,6,i,6,-9.6*,i,i
CSc1nc(NCCCN(C)C)c2c3c(sc2n1)CN(C)CC3,nt,i,nt,i,nt,nt
Cc1cc(-c2ccccc2)n(-c2ccc(C(=O)N3CCN(c4ncccn4)CC3)cc2)n1,36,i,9,-6.4*,71%*,i
O=C(c1cc2c([nH]c1=O)CCCC2)N1CCc2c([nH]c3ccccc23)C1c1ccccc1F (stereo unspecified),-41,i,9,-12*,30%*,i
Cc1ccc(-c2cc(N)c(=O)n(CC(=O)Nc3cccc4c3CCCC4)n2)o1,-92,nt,7,nt,nt,nt
Cc1cc(C)cc(NC(=O)CCc2c(C)nn(-c3ccc(N4CCCCC4)nn3)c2C)c1,nt,i,nt,i,i,i
Cc1ccc(S(=O)(=O)Nc2ccc(C(=O)N3CCCC3)cc2)cc1,nt,i,nt,i,nt,nt
CN1CCN(/N=C/c2nc(-c3ccc(Cl)cc3)n3ccccc23)CC1,-17,i,11,i,nt,nt
CCN1CCN(C(=O)c2ccc3nc(-c4ccccc4)c(-c4ccccc4)nc3c2)CC1,nt,i,nt,-7*,22%*,i
Cc1cc(C)n2nc(CNS(=O)(=O)c3ccc(C)c(C)c3)nc2n1,nt,i,nt,-6.9*,i,i
CC(C)(C)NS(=O)(=O)c1ccc(N2C(=O)c3ccccc3C2=O)cc1,-13,i,12,-7.5*,60%*,i
